Laboratory results published in PubChem BioAssay (Tox21).
Values joined by “and” are separate entries in the source; they are usually repeats but may differ in a detail not shown here. Equal values may be shown once. Inconclusive results are not listed. The source holds several records for some structures; these can differ, active in one and inactive in another. Active and inactive are the calls of the source. Unless noted, the call rests on the fitted dose curve; in most records, active means well fitted curve in the direction sought with a large enough effect in the repeat runs; inconclusive means weak or mixed curves; inactive means no such curve, though single readings can be large; an effect the other way counts as inactive or inconclusive.

Legend:
[1] = qHTS assay to identify small molecule agonists of the vitamin D receptor (VDR) signaling pathway - cell viability counter screen (AID 743224); further: nearly all actives have a fitted effect of over 50% in size; further: potency means the concentration at half of the fitted maximal effect
Procedure, shortened: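 VDR-bla cells, 4 h after plating, exposed to compounds for 16 h at 37C; viability then read in the same wells as CellTiter-Glo luminescence after 30 min at room temperature, following the bla FRET read.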

[2] = qHTS assay to identify small molecule antagonists of the vitamin D receptor (VDR) signaling pathway - cell viability counter screen (AID 743225); further: nearly all actives have a fitted effect of over 50% in size
Procedure, shortened: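 Cells (VDR-UAS-bla HEK 293T) are plated, rested 4 h at 37C, dosed with compound and 3 nM final 1-alpha,25-dihydroxy vitamin D3, and incubated 16 h. Viability is taken from CellTiter-Glo luminescence in the reporter wells.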

[3] = qHTS assay to identify small molecule agonists of the NFkB signaling pathway (AID 1159509; active means well fitted curve in the direction sought with a large enough effect in the signal ratio in the repeat runs, not every such curve was filed as active; the % refers to the signal ratio; further: series mostly up to about 61 µM)
Procedure, shortened: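 NFkB-bla ME-180 cells carry a beta-lactamase reporter under an NF-kB response element. They were plated overnight, then exposed to compounds for 5 h at 37 C. Read-out is LiveBLAzer FRET after 1.5 hr at room temperature (405 nm excitation; 460/530 nm emission).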

[4] = qHTS assay to identify small molecule agonists of the NFkB signaling pathway - cell viability counter screen (AID 1159515; calls by dose curve; further: series mostly up to about 61 µM; nearly all actives have a fitted effect of over 55% in size)
Procedure, shortened: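 NFkB-bla ME-180 cells, 2,000/well, plated overnight at 37 C; compound added for 5 hr at 37 C. Viability read in the same wells as the bla reporter, by CellTiter-Glo luminescence after 30 min at room temperature.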

[5] = qHTS assay to identify small molecule agonists of the endoplasmic reticulum stress response signaling pathway (AID 1159516; active means well fitted activation curve with a large enough effect in the signal ratio in the repeat runs, not every such curve was filed as active; the % refers to the signal ratio)
Procedure, shortened: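 CellSensor ESRE-bla HeLa cells, 1,500 per well, plated overnight, then exposed to compounds for 5 hr at 37 C. Beta-lactamase reporter read with LiveBLAzer B/G FRET substrate after 2 hr at room temperature, 405 nm excitation, 460 and 530 nm emission.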

[6] = qHTS assay to identify small molecule agonists of the endoplasmic reticulum stress response signaling pathway - cell viability counter screen (AID 1159517; calls by dose curve;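 further: HeLa cells carrying an ER stress response element beta-lactamase reporter; series mostly up to about 61 µM; nearly all actives have a fitted effect of over 50% in size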)
Procedure, shortened: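 HeLa cells carrying an ESRE-driven beta-lactamase reporter receive compound for 5 hr at 37 C. Cell viability is then gauged with CellTiter-Glo by luminescence, 30 min at room temperature.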

[7] = qHTS assay to identify small molecule antagonists of the retinoid-related orphan receptor gamma (ROR-gamma) signaling pathway - cell viability counter screen (AID 1159520); further: nearly all actives have a fitted effect of over 50% in size; further: potency means the concentration at half of the fitted maximal effect
Procedure, shortened: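 Cytotoxicity was read from cellular ATP (CellTiter-Glo luminescence) after 16 hr at 37 C with 1 uM doxycycline induction. The inducer was added 2 hr after compound transfer to Tet-on ROR gamma CHO cells.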

[8] = biological target: Nuclear receptor ROR-gamma (Homo sapiens) (UniProt P51449); assay: qHTS assay to identify small molecule antagonists of the retinoid-related orphan receptor gamma (ROR-gamma) signaling pathway (AID 1159521; further: nearly all actives have a fitted effect of over 50% in size; further: potency means the concentration at half of the fitted maximal effect)
Procedure, shortened: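 RORγ antagonism is scored from reduced reporter luminescence in Tet-on CHO cells. Induction used 1 uM final doxycycline hyclate for 16 h at 37 C, following a 2 h compound exposure.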

[9] = qHTS assay to identify small molecule agonists of the AP-1 signaling pathway - cell viability counter screen (AID 1159525; calls by dose curve; further: nearly all actives have a fitted effect of over 55% in size)
Procedure, shortened: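 Luminescent ATP readout (Cell Titer Glo, 30 min RT), normalised to DMSO and tetra n-octyl ammonium bromide controls. Cells were ME-180 AP-1-bla in 0.5% dialyzed FBS Opti-MEM, with a 5 h, 37 °C compound exposure.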

[10] = qHTS assay to identify small molecule agonists of the AP-1 signaling pathway (AID 1159526; calls by dose curve; further: potency means the concentration at half of the fitted maximal effect)
[11] = biological target: Retinoic acid receptor RXR-alpha (Homo sapiens) (UniProt P19793); assay: qHTS assay to identify small molecule agonists of the RXR signaling pathway (AID 1159527; calls by dose curve; further: nearly all actives have a fitted effect of over 35% in size; further: potency means the concentration at half of the fitted maximal effect)
Procedure, shortened: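 qHTS of the Tox21 10K library in GeneBLAzer RXR-alpha HEK 293T cells carrying a beta-lactamase reporter […]; 16 hr treatment, 9-cis retinoic acid as agonist control, FRET read-out.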

[12] = qHTS assay to identify small molecule agonists of the RXR signaling pathway - cell viability counter screen (AID 1159529); further: nearly all actives have a fitted effect of over 50% in size; further: potency means the concentration at half of the fitted maximal effect
Procedure, shortened: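 Cell viability is measured by CellTiter-Glo luminescence, 30 min at room temperature, in wells already read for beta-lactamase. Engineered HEK 293T cells (RXR-alpha-UAS-bla) are dosed 16 hr at 37 C. Tetraoctyl ammonium bromide serves as positive control.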

[13] = qHTS assay to identify small molecule antagonists of the retinoid acid receptor (RAR) signaling pathway - cell viability counter screen (AID 1159551); further: nearly all actives have a fitted effect of over 35% in size
Procedure, shortened: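 C3RL4 RARE-luciferase cells, 1,000/well, incubated overnight, then dosed with compound plus 1 uM retinol (final). After 6 hr at 37 C, viability read by CellTiter-Glo ATP luminescence following 30 min at room temperature.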

[14] = qHTS assay to identify small molecule antagonists of the retinoic acid receptor (RAR) signaling pathway (AID 1159552; further: nearly all actives have a fitted effect of over 50% in size)
Procedure, shortened: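 Quantitative HTS in C3RL4 RARE-luciferase reporter cells. Compounds were added with 1 uM (final) retinol; luminescence was read after 6 hr.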

[15] = qHTS assay to identify small molecule agonists of the retinoic acid receptor (RAR) signaling pathway (AID 1159553); further: potency means the concentration at half of the fitted maximal effect
Procedure, shortened: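 C3RL4 RARE-luciferase cells were seeded at 1,000/well and grown overnight at 37 C, then exposed to compounds for 6 hr at 37 C, 5% CO2. Luciferase reagent was added and luminescence was read after 30 min at room temperature.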

[16] = qHTS assay to identify small molecule antagonists of the estrogen related receptor (ERR) signaling pathway - cell viability counter screen (AID 1224818); further: series mostly up to about 46 µM
Procedure, shortened: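 ERR cells, 2,000 per well, compound added after 6 h and incubated 17.5 h at 37 C. Viability read by CellTiter-Fluor fluorescence after a further 30 min at 37 C.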

[17] = qHTS assay to identify small molecule antagonists of the estrogen related receptor (ERR) signaling pathway (AID 1224819)
Procedure, shortened: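 ERR reporter cell line (NTP) plated at 2,000 cells/well, settled 6 h at 37C/5% CO2, then exposed to LOPAC compounds for 18 h at 37C. One-Glo luciferase luminescence read after 30 min at room temperature.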

[18] = qHTS assay to identify small molecule agonists of the estrogen related receptor (ERR) signaling pathway (AID 1224820); further: potency means the concentration at half of the fitted maximal effect
Procedure, shortened: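 ERR reporter cell line (from NTP), 2,000 cells/well, incubated 6 h before compound addition, then 18 h at 37 C. Luminescence measured 30 min after One-Glo reagent at room temperature.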

[19] = system: estrogen-related receptor alpha (ERRalpha) with PGC-1alpha coactivator, human; assay: qHTS assay to identify small molecule antagonists of the estrogen related receptor signaling pathway with the pleiotropic PPARgamma coactivator (PGC) (AID 1224821; calls by dose curve)
Procedure, shortened: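 PGC/ERR reporter cell line, plated 6 h before compound addition, then exposed 18 h at 37 °C. Luciferase activity read by luminescence 30 min after One-Glo addition; decrease indicates antagonism.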

[20] = qHTS assay to identify small molecule antagonists of the estrogen related receptor signaling pathway with the pleiotropic PPARgamma coactivator (PGC) cell viability counter screen (AID 1224822; further: series mostly up to about 46 µM)
Procedure, shortened: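 PGC/ERR cells rested 6 h, then compound-treated 17.5 h at 37 C. CellTiter-Fluor added for 30 min at 37 C, viability measured by fluorescence intensity.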

Measured: Potency

Sequence of Retinoic acid receptor RXR-alpha (Homo sapiens) (P19793 whole entry, looked up): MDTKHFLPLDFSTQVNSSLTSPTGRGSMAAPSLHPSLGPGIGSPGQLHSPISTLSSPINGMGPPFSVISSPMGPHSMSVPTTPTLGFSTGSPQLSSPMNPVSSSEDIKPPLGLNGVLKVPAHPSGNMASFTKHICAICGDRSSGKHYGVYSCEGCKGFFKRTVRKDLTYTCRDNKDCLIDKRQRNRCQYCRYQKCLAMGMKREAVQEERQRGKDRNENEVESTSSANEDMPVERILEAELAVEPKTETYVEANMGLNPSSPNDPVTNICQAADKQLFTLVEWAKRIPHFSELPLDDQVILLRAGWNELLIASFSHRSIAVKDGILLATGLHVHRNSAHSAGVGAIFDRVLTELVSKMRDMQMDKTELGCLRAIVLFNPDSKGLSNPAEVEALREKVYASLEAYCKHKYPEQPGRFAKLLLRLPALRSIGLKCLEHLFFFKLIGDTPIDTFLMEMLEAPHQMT

C=C(C)C(=O)OCCCCCCCCCCCC
inactive: [1] | [2] | [3] | [4] | [5] | [6] | [7] | [8] | [9] | [10] | [11] | [12] | [13] | [14] | [15]

CC(C)(N=C=O)c1cccc(C(C)(C)N=C=O)c1
inactive: [1] | [2] | [3] | [4] | [5] | [7] | [8] | [9] | [10] | [11] | [12] | [13] | [14] | [15]

OC[C@@H](O)[C@H](O)[C@H](O)[C@@H](O)CO
inactive: [1] | [3] | [4] | [6] | [7] | [8] | [9] | [10] | [11] | [12] | [13] | [14] | [15]

CCc1ccc(O)cc1
inactive: [1] | [2] | [3] | [4] | [7] | [8] | [9] | [10] | [11] | [12] | [13] | [14] | [15]

CC1Cc2ccccc2N1NC(=O)c1ccc(Cl)c(S(N)(=O)=O)c1 (stereo not given)
inactive: [1] | [2] | [3] | [4] | [7] | [8] | [9] | [10] | [11] | [12] | [13] | [14] | [15]

CC[Si](OC(C)=O)(OC(C)=O)OC(C)=O
inactive: [1] | [2] | [3] | [4] | [5] | [7] | [8] | [9] | [10] | [11] | [12] | [13]

O=S(=O)(O)CCS
inactive: [1] | [3] | [4] | [6] | [7] | [8] | [9] | [10] | [11] | [12] | [13]

CCOC(=O)C1OC1c1ccccc1 (stereo not given)
inactive: [1] | [3] | [4] | [6] | [7] | [8] | [9] | [10] | [11] | [12] | [13] | [14] | [15]

S=c1nc[nH]c2nc[nH]c12
active: [1] 15.1 µM and 10.6 µM | [12] 3.01 µM
inactive: [3] | [4] | [5] | [7] | [8] | [9] | [10] | [14] | [15]

CCC(=O)O
inactive: [1] | [2] | [3] | [4] | [6] | [7] | [8] | [9] | [10] | [11] | [12] | [13] | [14]

CC1CC(OC(=O)c2ccccc2O)CC(C)(C)C1 (stereo not given)
34.3 µM (active) and inactive: [1]
inactive: [2] | [3] | [4] | [6] | [7] | [8] | [9] | [11] | [12] | [13] | [14] | [15]

CCCCC(CC)COC(=O)CCCCCCCC(=O)OCC(CC)CCCC (stereo not given)
inactive: [1] | [3] | [4] | [7] | [9] | [10] | [11] | [12] | [13]

Cc1ccc(N)c(S(=O)(=O)O)c1
inactive: [1] | [2] | [3] | [4] | [6] | [7] | [8] | [9] | [10] | [11] | [12] | [13] | [14] | [15]

OC1CCCC1
inactive: [1] | [2] | [3] | [4] | [7] | [8] | [9] | [10] | [11] | [12] | [13] | [14] | [15]

CCOC(=O)[C@H](CCc1ccccc1)N[C@@H](C)C(=O)N1Cc2ccccc2C[C@H]1C(=O)O
inactive: [1] | [2] | [3] | [4] | [7] | [8] | [9] | [11] | [12] | [13] | [14] | [15]
inactive and 26.8 µM (active): [10]

OCC#CCO
inactive and 54.5 µM (active): [7]
inactive: [1] | [2] | [3] | [4] | [8] | [9] | [10] | [11] | [12] | [13] | [14] | [15]

CN(C)c1cccc(O)c1
inactive and 34.4 µM (active): [15]
inactive: [1] | [2] | [3] | [4] | [7] | [9] | [10] | [11] | [12] | [13] | [14]

O=c1c(-c2ccc(O)cc2)coc2cc(O)ccc12
inactive: [1] | [2] | [4] | [5] | [6] | [7] | [8] | [9] | [10] | [11] | [12] | [13] | [14] | [16] | [17] | [19] | [20]
active: [15] 2.41 µM and 12.2 µM | [18] 15.5 µM

C=C1CC[C@H](O)CC1=C/C=C1\CCC[C@]2(C)[C@@H]([C@H](C)/C=C/[C@H](C)C(C)C)CC[C@@H]12
inactive: [2] | [3] | [4] | [9] | [13] | [14]
active: [12] 24.5 µM | [15] 61.1 µM

CCc1ccccc1O
inactive: [1] | [2] | [3] | [4] | [9] | [10] | [12] | [13] | [14] | [15]
60.8 µM (active) and inactive: [7]
30.5 µM (active) and inactive: [8]
5.47 µM (active) and inactive: [11]
